According to PubChem BioAssay AID1508625 (Wald Lab, School of Medicine, Case Western Reserve …, 2021):

Assay: small molecules boosting NK-mediated OVCAR3 lysis – imaging, primary NK cells, calcein-AM imaging, primary screen (AID 1508625);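 also: compound given to NK cells 16 h before adding targets at 1.5 to 1 ratio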;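 as to z-score: more negative robust z means stronger NK killing of tumor cells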
Conditions: OVCAR3 lysis by primary NK cells, at 5 µM; z-score: measured here: robust Z-score, single-point normalisation

Compound	z-score	corrected activity, negative = more killing
COC(=O)c1cc2nc(-c3ccccc3)cc(C)n2n1	-1.39	-2.69%
O=C1OC(c2ccccc2Cl)=NC1=Cc1ccccc1F	-1.49	-3.5%
CCc1ccc(NC(=O)CCNC(=O)Cn2cnc3ccccc3c2=O)cc1	0.279	0.879%
COc1ccc(CN2c3cccc[n+]3CC2(O)c2ccc(Cl)cc2)cc1 (stereo unspecified)	0.0419	0.199%
O=C(Nc1ccc(Cl)cc1)c1ccc(F)c(S(=O)(=O)N2CCOCC2)c1	-1.77	-4.69%
Cc1cc(=O)oc2ccc(Oc3ccc(C#N)cc3[N+](=O)[O-])cc12	-0.183	-0.59%
O=C(NC1CCCCC1)c1nn2c(C(F)(F)F)cc(-c3ccco3)nc2c1Br	-1.55	-4.13%
COc1ccccc1N1C(=O)C2C(C(C)=O)=NN(c3ccc(Cl)cc3)C2C1=O (stereo unspecified)	-0.704	-1.87%
C#CCN1C(=O)C(O)(CC(=O)c2ccc(OC)c(OC)c2)c2cc(Br)ccc21 (stereo unspecified)	-1.51	-5.04%
Cc1ccc(OCCNC(=O)C2CCCCC2)cc1	-2.59	-4.66%
CCOc1ccc2nc(NC(=O)CCC(=O)OCC(F)(F)F)sc2c1	-1.41	-3.74%
O=C(O)CSCCC(=O)Nc1ccc(F)cc1	-1.93	-7.17%
COc1ccc(-c2coc3c(C)c4oc(=O)c5c(c4cc23)CCC5)cc1	-1.1	-3.7%
NC(C(=O)O)C(O)c1cccc([N+](=O)[O-])c1 (stereo unspecified)	-0.224	-0.723%
COCCNCCCSc1ccc(Cl)cc1	-0.737	-1.98%
Cc1c(C(=O)Oc2cccc3ccccc23)cccc1[N+](=O)[O-]	-2.77	-7.35%
COc1ccc(N2C(=O)c3ccc(C)cc3C2=O)cc1OC	-2.54	-6.75%
CCC(C)N1C(=O)c2ccccc2C1C(=O)NC1CCCCCC1 (stereo unspecified)	-1.78	-6.27%
Cc1cc(Br)cc2c(N=NC(=O)c3ccccc3)c(O)[nH]c12	-0.646	-1.64%

Compound	z-score	corrected activity, negative = more killing
Cc1cc(Br)ccc1NC(=O)CCNC(=O)Cn1cnc2sc3c(c2c1=O)CCCC3	-0.0893	-0.281%
CCOC(=O)c1sc(N2C(=O)C(=O)C(=C(O)c3ccccc3)C2c2ccc(C(C)(C)C)cc2)nc1C (stereo unspecified)	-0.48	-1.11%
COc1ccc(NC(=O)c2coc(=O)c3ccccc23)cc1Cl	-1.24	-3.91%
FC(F)(F)c1cc(-c2cccs2)nc2nc(=S)[nH]n12	-0.791	-2.93%
CCOC(=O)c1ccc(NC(=O)CCc2ccccc2)cc1	-1.15	-3.6%
COC(=O)c1ccc(COC(=O)c2cc(=O)[nH]c3ccccc23)cc1	-0.835	-1.5%
CC(=O)c1ccc(NC(=O)c2ccc(C)c([N+](=O)[O-])c2)cc1	-1.31	-3.69%
O=[N+]([O-])c1ccc(CNC2CCCC2)cc1	-1.76	-5.52%
CC(C)Oc1ccc(CNC2CCOC(C)(C)C2)cc1 (stereo unspecified)	-1.2	-3.04%
Cc1ccc(-n2c(C)cc(C(=S)N3CCOCC3)c2C)cc1Cl	-1.54	-4.03%
COc1cccc(-n2c(SCC(=O)Nc3ccccc3F)nc3c([nH]c4ccccc43)c2=O)c1	-2.69	-10.8%
CCCc1c(C)c2cc3c(C)coc3cc2oc1=O	-2.03	-6.81%
Cc1ccc(N2C(=O)C(N3C(=O)c4cccc([N+](=O)[O-])c4C3=O)C2c2ccc(F)cc2)cc1F (stereo unspecified)	-0.904	-2.91%
CCOc1ccc(-n2c(SCc3ccccc3Cl)nc3c(c2=O)SCC3)cc1	-0.774	-3.11%
O=[N+]([O-])c1ccc(C=Nn2c(CO)nc3ccccc32)cc1	-1.6	-5.03%
CCOC(=O)C1=C(N)OC2=C(C(=O)CC(C)(C)C2)C1c1ccccc1[N+](=O)[O-] (stereo unspecified)	-0.587	-1.89%
COc1ccc(NC(=O)c2sc3cc([N+](=O)[O-])ccc3c2Cl)c(OC)c1	-0.942	-2.66%
COc1ccccc1C(=O)N1CCN(S(=O)(=O)c2ccc(C)cc2)CC1	-1.35	-3.03%
CCCCNCCCOc1cccc(Br)c1	-0.168	-0.452%
